Experimental data as given in PubChem BioAssay AID1159580 (chemical genetic matrix, 2015).
Hit rate of the full screen: of about 5,500 compounds, about 2,000 (36%) were called active. Inconclusive results (about 18%) are left out. No stated cut-off is given here; in the data, active means normalized growth mostly below about 0.91 (no sharp cut-off); inconclusive means no clear call, values can overlap the other calls; inactive means mostly above about 0.92. Some of the results follow.

Test: chemical genetic growth profiling, strain panel (AID 1159580);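 further: tested at 20 µM; growth read once vehicle control cultures reached saturation at 30 °C; 1 = growth at the plate median or of vehicle wells; lower values mean less growth of the strain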
Settings: S. cerevisiae deletion strains, growth OD

Measured: normalized growth

CC(C)Oc1cccnc1N(C)C1CCN(Cc2ccccc2)CC1
inactive: locus YAL013W, strain DEP1, active compounds read low 1.02 | locus YAL040C, strain CLN3, active compounds read low 0.983 | locus YCL061C, strain MRC1 (second series), active compounds read low 1 | locus YDR363W, strain ESC2, active compounds read low 1 | locus YER002W, strain NOP16, active compounds read low 0.967 | locus YJR075W, strain HOC1, active compounds read low 1.01 | locus YMR307W, strain GAS1, active compounds read low 1.03 | locus YNL128W, strain TEP1, active compounds read low 1.01 | locus YNL175C, strain NOP13, active compounds read low 0.991 | locus YNL197C, strain WHI3, active compounds read low 0.991 | locus YNL224C, strain SQS1, active compounds read low 1 | locus YNL322C, strain KRE1, active compounds read low 1.01 | locus YOR083W, strain WHI5 (second series), active compounds read low 0.976 | locus YPL055C, strain LGE1, active compounds read low 1 | locus YPL241C, strain CIN2, active compounds read low 1.01
